For some of these results: Measured potencies and affinities stand elsewhere. The source made the active and inactive calls.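 Rule for the calls, unless noted: active = primary screen hit whose calcium fluorescence ratio, in both repeats, exceeds the weak agonist control mean by 3 SD; inactive = the rest.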
How the values were obtained:
[1] = system: TRPC4 beta (transient receptor potential cation channel C4), mouse; test: TRPC4 cation channel opening, retest – cell-based, Fluo4 calcium, HEK293 TRPC4beta/mu-opioid, duplicates, 10 µM, confirmation (AID 2426;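 active = fluorescence ratio normalized to control raised more than 50% in primary screen plus both repeat runs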); settings: Fluo4 calcium fluorescence, at 10 µM; stronger effect = higher value
[2] = system: transient receptor potential cation channel C4 beta (TRPC4), mouse; test: TRPC4 cation channel opening, second retest – cell-based, second round, Fluo4, HEK293 TRPC4beta/mu-opioid, 1 µM, confirmation (AID 2461;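 active = primary screen active and over 50% activation in each of two duplicate runs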); settings: Fluo4 calcium fluorescence, at 1 µM; stronger effect = higher value
[3] = system: TRPC4 (transient receptor potential cation channel C4 beta), mouse; test: potentiation of DAMGO EC20 TRPC4 response – cell-based, second round, Fluo-4, HEK293 TRPC4beta/mu-opioid, 1 µM, confirmation (AID 2554;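 active = primary screen hit whose fluorescence ratio, in both repeats, exceeds the weak agonist control mean by 3 SD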); settings: DAMGO EC20, Fluo-4 calcium flux, at 1 µM; stronger effect = higher value
[4] = system: TRPC4 beta (transient receptor potential cation channel C4), mouse; test: potentiation of DAMGO EC20 TRPC4 response – cell-based, Fluo-4, HEK293 TRPC4beta/mu-opioid, confirmation (AID 2555); settings: DAMGO EC20, Fluo-4 calcium flux, at 10 µM; stronger effect = higher value
[5] = biological target: Short transient receptor potential channel 4 (Mus musculus) (UniProt Q9QUQ5); test: blockers of DAMGO-evoked TRPC4 calcium flux – cell-based, Fluo4, HEK293 TRPC4beta/mu-opioid, confirmation (AID 2636;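 active = calcium signal cut by more than 3 SD below the full-agonist control yet still positive, in both repeats and the earlier primary screen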); settings: at 10 µM; stronger effect = higher value
Short transient receptor potential channel 4 (Mus musculus), sequence (Q9QUQ5 whole entry, looked up): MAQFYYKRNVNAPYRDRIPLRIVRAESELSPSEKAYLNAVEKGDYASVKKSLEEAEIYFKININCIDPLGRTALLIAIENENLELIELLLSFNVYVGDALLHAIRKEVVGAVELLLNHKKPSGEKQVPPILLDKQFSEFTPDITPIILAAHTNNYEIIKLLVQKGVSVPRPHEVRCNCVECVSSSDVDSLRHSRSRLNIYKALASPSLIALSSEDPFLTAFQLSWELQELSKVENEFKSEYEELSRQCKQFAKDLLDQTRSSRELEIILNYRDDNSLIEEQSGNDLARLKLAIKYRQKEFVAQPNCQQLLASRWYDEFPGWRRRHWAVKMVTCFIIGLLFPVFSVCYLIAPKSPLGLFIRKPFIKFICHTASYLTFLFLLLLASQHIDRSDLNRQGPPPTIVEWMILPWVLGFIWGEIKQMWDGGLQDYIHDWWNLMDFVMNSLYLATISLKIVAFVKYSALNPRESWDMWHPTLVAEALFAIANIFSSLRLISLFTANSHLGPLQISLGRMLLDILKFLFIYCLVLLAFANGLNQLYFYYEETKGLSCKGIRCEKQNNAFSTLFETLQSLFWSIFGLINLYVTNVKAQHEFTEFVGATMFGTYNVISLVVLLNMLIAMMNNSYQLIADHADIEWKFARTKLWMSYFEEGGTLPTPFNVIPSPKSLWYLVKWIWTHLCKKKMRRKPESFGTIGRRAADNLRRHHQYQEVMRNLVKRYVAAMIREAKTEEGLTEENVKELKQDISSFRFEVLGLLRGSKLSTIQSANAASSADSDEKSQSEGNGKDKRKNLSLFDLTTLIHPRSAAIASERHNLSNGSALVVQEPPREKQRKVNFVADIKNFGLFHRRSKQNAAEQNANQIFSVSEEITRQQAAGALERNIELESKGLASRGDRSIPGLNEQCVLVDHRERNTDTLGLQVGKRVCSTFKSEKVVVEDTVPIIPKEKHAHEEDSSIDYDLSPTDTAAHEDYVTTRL

[6] = biological target: Short transient receptor potential channel 4 (Mus musculus) (UniProt Q9QUQ5); test: blockers of DAMGO-evoked TRPC4 calcium flux – cell-based, second round, Fluo4, HEK293 TRPC4beta/mu-opioid, 1 µM, confirmation (AID 2637;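 active = calcium signal ratio cut to more than 3 SD under the fully stimulated control mean yet still positive, in both repeats and the primary screen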;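 for inhibition: percent of integrated ratio relative to wells lacking test compound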); settings: at 1 µM; stronger effect = higher value
[7] = biological target: Short transient receptor potential channel 4 (Mus musculus) (UniProt Q9QUQ5); test: calcium entry via TRPC4 opening agents – cell-based, HEK293 TRPC4/mu-opioid, Fluo-4 calcium, dose response (AID 434937;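 active = primary screen activator hit with a dose response curve and TRPC4 channel activation at any tested dose; inactive = no activation, no dose response, or not a primary hit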)
[8] = biological target: Short transient receptor potential channel 4 (Mus musculus) (UniProt Q9QUQ5); test: potentiation of DAMGO-evoked TRPC4 calcium signal – cell-based, HEK293 TRPC4/mu-opioid, Fluo-4 calcium, EC20 DAMGO, dose response (AID 434941;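 active = earlier screen potentiator hit that boosts the TRPC4 ion channel at some dose, with a dose response; inactive = no potentiation, no dose response, or not a prior hit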;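 note: calcium entry triggered by an EC20 dose of DAMGO at the co-expressed mu-opioid receptor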)
[9] = biological target: Short transient receptor potential channel 6 (Mus musculus) (UniProt Q61143); test: TRPC6 blockade by TRPC4 inhibitor hits – cell-based, HEK293, membrane potential dye, duplicate, selectivity assay for TRPC4 inhibitor project, confirmation (AID 434948;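 active = active in primary screen and both duplicates, each dropping signal beyond three positive-control SD with fluorescence still positive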); settings: HEK293 TRPC6, membrane potential dye fluorescence, at 10 µM, stimulated with maximal-effect acetylcholine; stronger effect = higher value
Short transient receptor potential channel 6 (Mus musculus), sequence (Q61143 whole entry, looked up): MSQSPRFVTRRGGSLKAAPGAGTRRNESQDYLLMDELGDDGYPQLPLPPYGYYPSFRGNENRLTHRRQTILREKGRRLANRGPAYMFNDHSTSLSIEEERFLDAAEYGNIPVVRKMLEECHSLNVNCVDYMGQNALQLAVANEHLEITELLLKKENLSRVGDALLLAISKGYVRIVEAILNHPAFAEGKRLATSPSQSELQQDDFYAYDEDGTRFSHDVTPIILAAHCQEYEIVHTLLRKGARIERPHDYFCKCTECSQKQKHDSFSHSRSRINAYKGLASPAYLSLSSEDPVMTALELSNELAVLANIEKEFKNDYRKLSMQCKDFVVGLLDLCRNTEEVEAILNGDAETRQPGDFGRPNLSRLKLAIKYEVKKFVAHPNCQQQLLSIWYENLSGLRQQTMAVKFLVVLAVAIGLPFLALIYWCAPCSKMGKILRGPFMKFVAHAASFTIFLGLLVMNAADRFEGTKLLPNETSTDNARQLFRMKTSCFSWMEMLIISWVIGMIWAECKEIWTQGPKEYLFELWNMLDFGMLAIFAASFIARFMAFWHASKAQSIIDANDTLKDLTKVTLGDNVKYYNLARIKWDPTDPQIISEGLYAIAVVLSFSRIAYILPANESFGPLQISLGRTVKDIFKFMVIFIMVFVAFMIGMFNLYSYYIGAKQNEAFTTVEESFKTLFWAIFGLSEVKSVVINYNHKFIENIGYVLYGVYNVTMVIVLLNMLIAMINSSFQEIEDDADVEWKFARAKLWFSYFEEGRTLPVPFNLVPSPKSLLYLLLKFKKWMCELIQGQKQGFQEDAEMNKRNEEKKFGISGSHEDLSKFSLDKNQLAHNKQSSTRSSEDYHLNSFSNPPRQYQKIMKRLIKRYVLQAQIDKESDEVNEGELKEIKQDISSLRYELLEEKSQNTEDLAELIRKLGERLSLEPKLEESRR

[10] = biological target: Short transient receptor potential channel 6 (Mus musculus) (UniProt Q61143); test: TRPC6 opening by TRPC4 activator hits – cell-based, HEK293, membrane potential dye, duplicate, selectivity assay for TRPC4 activator project, confirmation (AID 434950;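 active = membrane potential signal rise above negative control mean plus 3 SD in both duplicates, also active in the earlier TRPC4 screen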); settings: HEK293 TRPC6, membrane potential fluorescence, at 10 µM; activation: stronger effect = higher value; outcome: activation
[11] = biological target: Short transient receptor potential channel 6 (Mus musculus) (UniProt Q61143); test: positive modulators of mouse TRPC6 channel – HEK293 cells, membrane potential dye, duplicate, selectivity assay for TRPC4 potentiator project, confirmation (AID 434952;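 active = compound raising the membrane signal above positive-control mean plus 3 SD in both repeats, and a primary screen hit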); settings: HEK293 TRPC6, membrane potential dye fluorescence, at 10 µM, maximal acetylcholine added after compound; stronger effect = higher value
[12] = biological target: Short transient receptor potential channel 4 (Mus musculus) (UniProt Q9QUQ5); test: calcium flux activators in TRPC4/5HT1a cells, counter-screen for TRPC4 activator project, cell-based, second counter screen, HEK293 TRPC4/5HT1a, Fluo-4 (AID 434977;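 active = calcium signal rise above buffer-control mean plus 5 SD in both duplicates, and also a hit in the primary screen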); settings: Fluo-4 calcium flux, at 10 µM; stronger effect = higher value
[13] = serotonin-gated TRPC4 signal block – cell-based, second counter screen, HEK293 TRPC4/5HT1a, Fluo-4, counter-screen for TRPC4 inhibitor project, confirmation (AID 434978;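 active = primary screen active whose calcium signal fell more than 3 SD beyond the full-serotonin control mean in both duplicate plates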;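 for outcome: serotonin given first at submaximal then at maximal dose after compound preincubation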); settings: Fluo-4 calcium flux, at 10 µM, serotonin added to trigger calcium flux; stronger effect = higher value
[14] = system: TRPC4 (mouse), co-expressed with 5HT1a in HEK293; test: enhancement of serotonin-evoked TRPC4 response – cell-based, second counter screen, HEK293 TRPC4/5HT1a, Fluo-4, counter-screen for TRPC4 potentiator project, confirmation (AID 434979;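 active = signal rise over 3 SD above mean of control wells given weak agonist, in both repeats and first screen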); settings: Fluo-4 calcium flux, at 10 µM, serotonin added at its EC20 dose; stronger effect = higher value
[15] = nonspecific calcium rise without TRPC4 – cell-based, HEK293 mu-opioid receptor line, counter-screen for TRPC4 activator project, confirmation (AID 449723;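 active = hit in primary screen, with calcium signal over 5 SD above buffer well mean in both duplicates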;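 note: counter screen cells carry the mu-opioid receptor alone and lack TRPC4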); settings: HEK293 mu-opioid cells, Fluo-4 calcium fluorescence, at 10 µM; stronger effect = higher value
[16] = nonspecific potentiation of DAMGO calcium response – cell-based, HEK293 mu-opioid receptor line, counter-screen for TRPC4 allosteric potentiator project, confirmation (AID 449724;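 active = calcium signal rise more than 3 SD above the low-dose agonist control mean, in both duplicate plates and the primary screen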); settings: HEK293 mu-opioid receptor cells, Fluo-4 calcium flux, at 10 µM, compound added before EC20 DAMGO stimulus; stronger effect = higher value

## O=C(Nc1cccc(Cl)c1)N1CCN2C(=O)c3ccccc3C12c1ccccc1 (stereo unspecified)
[1]
  outcome: inactive
[2]
  outcome: inactive
[3]
  outcome: inactive
[4]
  outcome: inactive
[5]
  inhibition: 69% (active)
[6]
  outcome: inactive
[7]
  outcome: inactive
[8]
  outcome: inactive
[9]
  outcome: inactive
[10]
  outcome: inactive
[11]
  outcome: inactive
[12]
  outcome: inactive
[13]
  outcome: inactive
[14]
  outcome: inactive
[15]
  outcome: inactive
[16]
  outcome: inactive

## CCC(C)[C@H](Nc1nc(-c2ccccc2)nc2c1oc1ccccc12)C(=O)O (stereo partly specified)
[1]
  outcome: inactive
[2]
  outcome: inactive
[3]
  outcome: inactive
[4]
  outcome: inactive
[5]
  inhibition: 89% (active)
[6]
  outcome: inactive
[7]
  outcome: inactive
[8]
  outcome: inactive
[9]
  outcome: inactive
[10]
  outcome: inactive
[11]
  outcome: inactive
[12]
  outcome: inactive
[13]
  outcome: inactive
[14]
  outcome: inactive
[15]
  outcome: inactive
[16]
  outcome: inactive

## c1ccc2c(c1)nnn2-c1ncnc2sc3c(c12)CCCC3
[1]
  outcome: inactive
[2]
  outcome: inactive
[3]
  outcome: inactive
[4]
  outcome: inactive
[5]
  inhibition: 71% (active)
[6]
  outcome: inactive
[7]
  outcome: inactive
[8]
  outcome: inactive
[9]
  outcome: inactive
[10]
  outcome: inactive
[11]
  outcome: inactive
[12]
  outcome: inactive
[13]
  inhibition: 21.8% (active)
[14]
  outcome: inactive
[15]
  outcome: inactive
[16]
  outcome: inactive

## Cc1ccccc1N1CC(O)(c2cccs2)[N+]2=C1CCCC2 (stereo unspecified)
[1]
  outcome: inactive
[2]
  outcome: inactive
[3]
  outcome: inactive
[4]
  outcome: inactive
[5]
  outcome: inactive
[6]
  outcome: inactive
[7]
  outcome: inactive
[8]
  outcome: inactive
[9]
  outcome: inactive
[10]
  outcome: inactive
[11]
  outcome: inactive
[12]
  outcome: inactive
[13]
  outcome: inactive
[14]
  outcome: inactive
[15]
  outcome: inactive
[16]
  outcome: inactive

## C=CCn1cnc2scc(-c3ccc(CC)cc3)c2c1=O
[1]
  outcome: inactive
[2]
  outcome: inactive
[3]
  outcome: inactive
[4]
  outcome: inactive
[5]
  inhibition: 57% (active)
[6]
  outcome: inactive
[7]
  outcome: inactive
[8]
  outcome: inactive
[9]
  outcome: inactive
[10]
  outcome: inactive
[11]
  outcome: inactive
[12]
  outcome: inactive
[13]
  outcome: inactive
[14]
  outcome: inactive
[15]
  outcome: inactive
[16]
  outcome: inactive

## CCC(=O)N1CCc2cc(S(=O)(=O)NCCN3CCCCC3CC)ccc21 (stereo unspecified)
[1]
  outcome: inactive
[2]
  outcome: inactive
[3]
  outcome: inactive
[4]
  outcome: inactive
[5]
  inhibition: 94% (active)
[6]
  inhibition: 59% (active)
[7]
  outcome: inactive
[8]
  outcome: inactive
[9]
  outcome: inactive
[10]
  outcome: inactive
[11]
  outcome: inactive
[12]
  outcome: inactive
[13]
  inhibition: 17.9% (active)
[14]
  outcome: inactive
[15]
  outcome: inactive
[16]
  outcome: inactive

## FC(F)Oc1ccccc1NC(=S)Nc1cccc(Cl)c1Cl
[1]
  outcome: inactive
[2]
  outcome: inactive
[3]
  outcome: inactive
[4]
  outcome: inactive
[5]
  inhibition: 77% (active)
[6]
  inhibition: 45% (active)
[7]
  outcome: inactive
[8]
  outcome: inactive
[9]
  outcome: inactive
[10]
  outcome: inactive
[11]
  outcome: inactive
[12]
  outcome: inactive
[13]
  outcome: inactive
[14]
  outcome: inactive
[15]
  outcome: inactive
[16]
  outcome: inactive

## Oc1ccc(CN2CCc3ccccc3C2)c2cccnc12
[1]
  outcome: inactive
[2]
  outcome: inactive
[3]
  outcome: inactive
[4]
  outcome: inactive
[5]
  inhibition: 97% (active)
[6]
  inhibition: 45% (active)
[7]
  outcome: inactive
[8]
  outcome: inactive
[9]
  inhibition: 58% (active)
[10]
  outcome: inactive
[11]
  outcome: inactive
[12]
  outcome: inactive
[13]
  inhibition: 19.6% (active)
[14]
  outcome: inactive
[15]
  outcome: inactive
[16]
  outcome: inactive

## COc1ccc(C2C(C(C)=O)=C(O)C(=O)N2c2ccc(Br)cc2)cc1 (stereo unspecified)
[1]
  outcome: inactive
[2]
  outcome: inactive
[3]
  outcome: inactive
[4]
  outcome: inactive
[5]
  inhibition: 84% (active)
[6]
  inhibition: 62% (active)
[7]
  outcome: inactive
[8]
  outcome: inactive
[9]
  outcome: inactive
[10]
  outcome: inactive
[11]
  outcome: inactive
[12]
  outcome: inactive
[13]
  inhibition: 23.3% (active)
[14]
  outcome: inactive
[15]
  outcome: inactive
[16]
  outcome: inactive

## Cc1ccc(C(C(=O)NC(C)(C)C)N(C(=O)CCC(=O)Nc2ccccn2)c2ccccc2F)cc1 (stereo unspecified)
[1]
  outcome: inactive
[2]
  outcome: inactive
[3]
  outcome: inactive
[4]
  outcome: inactive
[5]
  inhibition: 61% (active)
[6]
  outcome: inactive
[7]
  outcome: inactive
[8]
  outcome: inactive
[9]
  outcome: inactive
[10]
  outcome: inactive
[11]
  outcome: inactive
[12]
  outcome: inactive
[13]
  inhibition: 28.9% (active)
[14]
  outcome: inactive
[15]
  outcome: inactive
[16]
  outcome: inactive

## COc1cc(OC)c(C2N(C)c3ccccc3N2C)cc1OC
[1]
  outcome: inactive
[2]
  outcome: inactive
[3]
  outcome: inactive
[4]
  outcome: inactive
[5]
  inhibition: 77% (active)
[6]
  outcome: inactive
[7]
  outcome: inactive
[8]
  outcome: inactive
[9]
  outcome: inactive
[10]
  outcome: inactive
[11]
  outcome: inactive
[12]
  outcome: inactive
[13]
  outcome: inactive
[14]
  outcome: inactive
[15]
  outcome: inactive
[16]
  outcome: inactive

## O=C(CSc1nnc(-c2ccc(Cl)cc2Cl)n1C1CCCCC1)NC1CCS(=O)(=O)C1 (stereo unspecified)
[1]
  outcome: inactive
[2]
  outcome: inactive
[3]
  outcome: inactive
[4]
  outcome: inactive
[5]
  inhibition: 82% (active)
[6]
  outcome: inactive
[7]
  outcome: inactive
[8]
  outcome: inactive
[9]
  outcome: inactive
[10]
  outcome: inactive
[11]
  outcome: inactive
[12]
  outcome: inactive
[13]
  outcome: inactive
[14]
  outcome: inactive
[15]
  outcome: inactive
[16]
  outcome: inactive

## Cc1ccc(NC(=S)N(CCCN(C)C)Cc2cc3cc4c(cc3[nH]c2=O)OCO4)c(C)c1
[1]
  outcome: inactive
[2]
  outcome: inactive
[3]
  outcome: inactive
[4]
  outcome: inactive
[5]
  inhibition: 96% (active)
[6]
  inhibition: 70% (active)
[7]
  outcome: inactive
[8]
  outcome: inactive
[9]
  outcome: inactive
[10]
  outcome: inactive
[11]
  outcome: inactive
[12]
  outcome: inactive
[13]
  inhibition: 14.4% (active)
[14]
  outcome: inactive
[15]
  outcome: inactive
[16]
  outcome: inactive

## COc1cc(CN(C)CC2CCCN(CCc3ccccc3F)C2)cc(Cl)c1OC (stereo unspecified)
[1]
  outcome: inactive
[2]
  outcome: inactive
[3]
  outcome: inactive
[4]
  outcome: inactive
[5]
  inhibition: 93% (active)
[6]
  outcome: inactive
[7]
  outcome: inactive
[8]
  outcome: inactive
[9]
  outcome: inactive
[10]
  outcome: inactive
[11]
  outcome: inactive
[12]
  outcome: inactive
[13]
  inhibition: 0.1% (active)
[14]
  outcome: inactive
[15]
  outcome: inactive
[16]
  outcome: inactive

## CN(C)CCCNc1c2ccccc2nc2ccccc12
[1]
  outcome: inactive
[2]
  outcome: inactive
[3]
  outcome: inactive
[4]
  outcome: inactive
[5]
  inhibition: 94% (active)
[6]
  inhibition: 62% (active)
[7]
  outcome: inactive
[8]
  outcome: inactive
[9]
  outcome: inactive
[10]
  outcome: inactive
[11]
  outcome: inactive
[12]
  outcome: inactive
[13]
  inhibition: 22.7% (active)
[14]
  outcome: inactive
[15]
  outcome: inactive
[16]
  outcome: inactive

## Fc1ccccc1Sc1ccccc1CNC1=NCCN1
[1]
  outcome: inactive
[2]
  outcome: inactive
[3]
  outcome: inactive
[4]
  outcome: inactive
[5]
  inhibition: 93% (active)
[6]
  inhibition: 68% (active)
[7]
  outcome: inactive
[8]
  outcome: inactive
[9]
  outcome: inactive
[10]
  outcome: inactive
[11]
  outcome: inactive
[12]
  outcome: inactive
[13]
  inhibition: 16.1% (active)
[14]
  outcome: inactive
[15]
  outcome: inactive
[16]
  outcome: inactive
